# From the supplement of paper PMC10849652
# About 7,900 targets were measured; listed, in parts, are those with a hit and a random draw of the rest. About 0.6% of all pairs of compound and target were hits. Values without a mark were called inactive.
# Legend:
# Assay in all cases: log2 fold change, soluble protein after heating vs DMSO (PISA); higher = thermal stabilisation; K562 cells, 10 uM, 30 min; active = over 0.2 and 3.5 SD of the protein, either way, in both replicates (recomputed)
# [1] = compound: CC[C@@H]1C(=O)N(C)c2cnc(Nc3ccc(C(=O)NC4CCN(C)CC4)cc3OC)nc2N1C1CCCC1
# Summary of the method: (§1)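 K562 cells at 2×10^6 cells/mL were treated for 30 min with 10 μM compound, and aliquots were heated for 3 min over 48°C-58°C before pooling. Extraction used PBS with 0.5% NP-40 at 4°C, and soluble protein was the supernatant after 21,000xg for 90 min, measured by TMTpro 16plex LC-MS/MS with channel sums equalised. Thermal stability values, relative to control samples and from duplicates, are log2 fold changes.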
# [2] = compound: CC[C@@H]1C(=O)N(C)c2cnc(Nc3ccc(C(=O)N[C@H]4CC[C@H](N5CCN(CC6CC6)CC5)CC4)cc3OC)nc2N1C(C)C [volasertib]
# Summary of the method: as §1
# [3] = compound: CC[C@H](C)N1C=C(C2=C(C=C(C=C21)C3=CN=C(C=C3)N4CCNCC4)C(=O)NCC5=C(C=C(NC5=O)C)C)C
# Summary of the method: as §1
# [4] = compound: CC[C@H](C)[C@@H](C(=O)N[C@@H]([C@@H](C)O)C(=O)N[C@@H](CC(C)C)C(=O)[C@]1(CO1)C)NC(=O)[C@H]([C@@H](C)CC)N(C)C(=O)C [epoxomicin]
# Summary of the method: as §1
# [5] = compound: CCn1c(C(=O)N(C2CC2)C2CC2)cc2c3c(ncn3C)c(Nc3cc(C)n(C)n3)nc21
# Summary of the method: as §1
# [6] = compound: CCn1cc(-c2ccnc3[nH]c(-c4cccc(CN(C)C)c4)cc23)c(-c2ccc(NC(=O)N(C)C)cc2)n1
# Summary of the method: as §1
# [7] = compound: CN(C)CC(=O)Nc1ccc2[nH]c(=O)c3ccccc3c2c1
# Summary of the method: as §1
# [8] = compound: CN(CCOC1=CC=C(C=C1)C[C@H]2C(=O)NC(=O)S2)C3=CC=CC=N3 (racemic) [rosiglitazone]
# Summary of the method: as §1
# [9] = compound: CN1C2=C(C3=C1C(=O)N(N=C3)CC4=CC(=CC=C4)N)SC(=C2)S(=O)C
# Summary of the method: as §1
# [10] = compound: CN1CCC(CNc2ccc3ncc(-c4cccc(OC(F)(F)F)c4)n3n2)CC1
# Summary of the method: as §1
# [11] = compound: CN1CCN(CCOc2cc(OC3CCOCC3)c3c(Nc4c(Cl)ccc5c4OCO5)ncnc3c2)CC1 [saracatinib]
# Summary of the method: as §1
# [12] = compound: CN1CCN(c2nc(C3=C(c4c[nH]c5ccccc45)C(=O)NC3=O)c3ccccc3n2)CC1 [sotrastaurin]
# Summary of the method: as §1
# [13] = compound: CN1CC[C@H](c2c(O)cc(O)c3c(=O)cc(-c4ccccc4Cl)oc23)[C@H](O)C1 [alvocidib]
# Summary of the method: as §1
# [14] = compound: CN1CCc2c(c3ccccc3n2Cc2ccc(C(=O)NO)cc2)C1 [Tubastatin A]
# Summary of the method: as §1
# [15] = compound: CNC(=O)C1=CC=CC=C1NC2=NC(=NC=C2Cl)NC3=C(C=C(C=C3)N4CCOCC4)OC
# Summary of the method: as §1
# [16] = compound: CNC(=O)c1ccc(Nc2ncc(C(F)(F)F)c(NCc3nccnc3N(C)S(C)(=O)=O)n2)cc1 [defactinib]
# Summary of the method: as §1
# [17] = compound: CNCc1ccc(-c2[nH]c3cc(F)cc4c3c2CCNC4=O)cc1 [rucaparib]
# Summary of the method: as §1
# [18] = compound: CNc1nc(-c2ccc3c(N)n[nH]c3c2)cc(N2C[C@@H](C(=O)NC3CCCCC3)CC[C@H]2C)n1
# Summary of the method: as §1
# [19] = compound: COC(=O)N[C@@H](C)CNc1nccc(-c2cn(C(C)C)nc2-c2cc(Cl)cc(NS(C)(=O)=O)c2F)n1 [encorafenib]
# Summary of the method: as §1
# [20] = compound: COC(=O)[C@H](CCSC)NC(=O)C1=C(C=C(C=C1)NC[C@H](CS)N)C2=CC=CC=C2
# Summary of the method: as §1
# Chain of UniProt P10619 (P10619 whole entry, looked up): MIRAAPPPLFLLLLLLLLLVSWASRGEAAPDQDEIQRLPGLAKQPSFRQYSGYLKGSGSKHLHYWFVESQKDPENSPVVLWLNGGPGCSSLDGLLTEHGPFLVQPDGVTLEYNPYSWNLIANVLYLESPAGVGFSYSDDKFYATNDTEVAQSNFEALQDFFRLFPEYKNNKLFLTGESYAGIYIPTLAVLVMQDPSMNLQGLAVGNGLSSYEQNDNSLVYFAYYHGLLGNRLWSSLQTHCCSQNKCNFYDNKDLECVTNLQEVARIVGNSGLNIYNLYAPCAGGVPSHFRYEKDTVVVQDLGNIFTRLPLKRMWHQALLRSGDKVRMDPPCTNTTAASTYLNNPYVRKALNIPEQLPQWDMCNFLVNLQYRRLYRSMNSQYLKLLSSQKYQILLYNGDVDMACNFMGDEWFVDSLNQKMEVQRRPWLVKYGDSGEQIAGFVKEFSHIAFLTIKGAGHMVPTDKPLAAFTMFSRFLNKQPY
# Chain of UniProt Q16254 (Q16254 whole entry, looked up): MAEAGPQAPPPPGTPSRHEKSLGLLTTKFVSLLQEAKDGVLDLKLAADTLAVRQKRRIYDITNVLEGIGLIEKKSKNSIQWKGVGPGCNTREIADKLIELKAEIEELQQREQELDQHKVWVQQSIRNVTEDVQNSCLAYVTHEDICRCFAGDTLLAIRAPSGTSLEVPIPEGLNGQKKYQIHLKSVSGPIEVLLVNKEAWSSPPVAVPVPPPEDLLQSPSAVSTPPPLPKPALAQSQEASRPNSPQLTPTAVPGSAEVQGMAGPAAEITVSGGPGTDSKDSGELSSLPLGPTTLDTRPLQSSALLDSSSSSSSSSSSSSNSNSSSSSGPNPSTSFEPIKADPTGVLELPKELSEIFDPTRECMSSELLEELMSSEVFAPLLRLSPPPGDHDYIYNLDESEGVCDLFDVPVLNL
# Chain of UniProt O76075 (O76075 whole entry, looked up): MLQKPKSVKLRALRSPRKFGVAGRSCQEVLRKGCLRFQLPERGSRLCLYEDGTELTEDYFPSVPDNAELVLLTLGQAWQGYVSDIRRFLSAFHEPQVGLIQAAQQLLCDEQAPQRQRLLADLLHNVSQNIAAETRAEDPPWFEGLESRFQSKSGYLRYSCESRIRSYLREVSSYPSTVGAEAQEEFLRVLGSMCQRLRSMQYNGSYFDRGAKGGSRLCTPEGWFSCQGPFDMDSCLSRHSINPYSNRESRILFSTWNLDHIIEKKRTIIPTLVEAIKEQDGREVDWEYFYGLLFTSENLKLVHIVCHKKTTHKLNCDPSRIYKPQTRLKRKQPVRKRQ
# Chain of UniProt Q9BPY3 (Q9BPY3 whole entry, looked up): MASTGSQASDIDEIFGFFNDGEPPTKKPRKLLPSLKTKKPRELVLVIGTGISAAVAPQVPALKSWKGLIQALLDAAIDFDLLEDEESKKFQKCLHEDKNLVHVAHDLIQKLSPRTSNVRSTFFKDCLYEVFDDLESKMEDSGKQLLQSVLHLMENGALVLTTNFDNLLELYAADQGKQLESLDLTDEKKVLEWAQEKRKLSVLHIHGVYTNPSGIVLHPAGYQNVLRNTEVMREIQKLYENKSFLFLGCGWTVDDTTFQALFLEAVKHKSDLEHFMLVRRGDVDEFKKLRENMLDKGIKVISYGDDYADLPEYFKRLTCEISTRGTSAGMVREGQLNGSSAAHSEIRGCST
# Chain of UniProt P98173 (P98173 whole entry, looked up): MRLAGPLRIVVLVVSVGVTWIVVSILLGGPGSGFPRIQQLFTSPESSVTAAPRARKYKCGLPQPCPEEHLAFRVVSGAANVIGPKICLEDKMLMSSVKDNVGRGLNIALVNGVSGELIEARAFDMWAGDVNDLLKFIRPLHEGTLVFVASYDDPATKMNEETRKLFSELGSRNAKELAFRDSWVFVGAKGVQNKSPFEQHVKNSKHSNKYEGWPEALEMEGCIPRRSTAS
# Chain of UniProt O75071 (O75071 whole entry, looked up): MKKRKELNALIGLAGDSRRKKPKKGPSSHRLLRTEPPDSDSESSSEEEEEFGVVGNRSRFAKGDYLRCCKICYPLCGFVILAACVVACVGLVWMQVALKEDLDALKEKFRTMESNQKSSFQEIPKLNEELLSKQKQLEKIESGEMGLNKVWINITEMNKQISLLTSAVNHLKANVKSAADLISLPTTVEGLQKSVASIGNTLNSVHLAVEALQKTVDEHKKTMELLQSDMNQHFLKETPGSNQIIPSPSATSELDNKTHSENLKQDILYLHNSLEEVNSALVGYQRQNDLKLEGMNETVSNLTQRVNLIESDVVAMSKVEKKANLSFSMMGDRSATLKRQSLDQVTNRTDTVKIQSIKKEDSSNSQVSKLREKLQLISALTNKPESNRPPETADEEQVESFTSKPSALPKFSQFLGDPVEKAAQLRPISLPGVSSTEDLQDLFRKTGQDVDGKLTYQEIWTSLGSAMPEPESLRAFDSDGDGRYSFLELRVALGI
# Chain of UniProt Q9H2P9 (Q9H2P9 whole entry, looked up): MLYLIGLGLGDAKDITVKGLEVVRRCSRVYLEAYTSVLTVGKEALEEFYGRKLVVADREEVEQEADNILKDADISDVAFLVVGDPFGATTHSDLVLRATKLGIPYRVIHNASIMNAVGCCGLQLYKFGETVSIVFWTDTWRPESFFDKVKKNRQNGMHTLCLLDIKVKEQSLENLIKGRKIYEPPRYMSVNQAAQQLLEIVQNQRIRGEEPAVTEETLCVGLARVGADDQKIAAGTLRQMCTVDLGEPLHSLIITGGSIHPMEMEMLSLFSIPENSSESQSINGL
# Chain of UniProt Q9UBR2 (Q9UBR2 whole entry, looked up): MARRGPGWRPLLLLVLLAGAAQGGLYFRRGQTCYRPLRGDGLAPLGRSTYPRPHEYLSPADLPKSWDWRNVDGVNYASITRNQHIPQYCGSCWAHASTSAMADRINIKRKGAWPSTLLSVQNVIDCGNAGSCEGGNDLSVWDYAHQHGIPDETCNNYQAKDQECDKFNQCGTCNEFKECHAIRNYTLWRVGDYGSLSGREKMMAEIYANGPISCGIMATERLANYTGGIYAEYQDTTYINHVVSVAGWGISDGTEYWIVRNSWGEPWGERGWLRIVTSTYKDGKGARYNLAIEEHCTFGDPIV
Target,log2 fold change [1],log2 fold change [2],log2 fold change [3],log2 fold change [4],log2 fold change [5],log2 fold change [6],log2 fold change [7],log2 fold change [8],log2 fold change [9],log2 fold change [10],log2 fold change [11],log2 fold change [12],log2 fold change [13],log2 fold change [14],log2 fold change [15],log2 fold change [16],log2 fold change [17],log2 fold change [18],log2 fold change [19],log2 fold change [20]
CTSZ (UniProt Q9UBR2),-0.954 (active),-1.54 (active),-0.058,0.02,0.022,0,-0.026,-0.028,-0.087,-0.843 (active),0.025,0.079,-0.008,-0.056,0.005,0,-0.098,0.012,-0.012,0.027
E2F4 (UniProt Q16254),-0.057,-0.139,0.036,-0.008,-0.017,-0.025,-0.024,0.056,0.009,-0.245 (active),-0.012,-0.056,-0.134,0.028,-0.045,-0.122,-0.025,-0.02,-0.002,-0.042
FAM3A (UniProt P98173),0.024,-0.11,-0.02,0.029,0.085,0.066,0.019,0.101,-0.023,-0.128,0.038,0.001,-0.027,0.045,0.065,-0.035,0.017,0.075,0.118,-0.041
CTSA (UniProt P10619),-1.24 (active),-1.57 (active),-0.037,-0.003,-0.031,0.018,0.011,-0.017,-0.007,-1.44 (active),0.056,0.089,0.04,-0.015,0.06,0.022,-0.041,0.002,0.057,0.065
DPH5 isoform 5 (UniProt Q9H2P9),0.047,0.08,-0.022,0.049,-0.055,-0.018,-0.013,0.013,-0.115,0.034,-0.007,-0.017,-0.064,-0.022,0.07,0,-0.061,0,0.025,0.004
EFCAB14 (UniProt O75071),-0.033,-0.089,-0.078,0.068,0.045,0.06,-0.018,-0.009,0.028,-0.178,-0.164,0.083,0.016,-0.029,-0.03,0.093,-0.059,0.031,0.044,-0.086
DFFB (UniProt O76075),0.049,0.036,0.104,0.039,-0.057,0.028,-0.036,0,-0.074,-0.01,0.017,0.052,-0.038,0.07,0.009,0.024,0.049,-0.016,-0.019,0.033
FAM118B (UniProt Q9BPY3),-0.087,-0.445 (active),0.035,0.036,-0.008,-0.067,0.11,0.026,–,-0.373 (active),–,-0.02,-0.142,0.019,0.088,-0.113,0.041,–,0.029,-0.037
DMXL1 (UniProt Q9Y485),-0.119,-0.241,0.029,0.026,-0.044,0.072,0.012,-0.032,0.01,-0.276 (active),0.014,0.001,-0.068,-0.011,-0.065,-0.035,0.076,-0.017,0.043,-0.047
